Assay outcomes as filed in PubChem BioAssay.
Rows were chosen to be rich in hits. Some 1.2% of all compounds tested hit in one or more screens of this group.
COUP-TFII inh = NR2F2 transcriptional activity inhibitors, primary screen, cell-based, luciferase reporter, HEK293T, luminescence | COUP transcription factor 2 (Homo sapiens), P24468 | HEK293T NGFI-A luciferase reporter | inhibition, % at 8.6 µM | 0.7% of 370,000 active;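 active means inhibition above a per-plate cutoff, mean inhibition of test wells between control levels plus 3 SD, cut at about 38% in these data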;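 further: cells cotransfected with COUP-TFII expression vector driving the NGFI-A reporter; 0% = median of COUP-TF2 test wells and 100% = reporter-only cells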
NCOA1 inh = SRC1 coactivator transcriptional activity inhibitors, primary screen, cell-based, luminescence | Nuclear receptor coactivator 1 (Homo sapiens), Q15788 | HEK293 GAL4-SRC1 luciferase reporter | inhibition, % at 3.6 µM | 0.12% of 360,000 active;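 active means inhibition above the campaign mean plus 3 SD, with each screening campaign given its own cutoff, cut at about 60% in these data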;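 further: 0% = DMSO treated cells and 100% = gossypol at 36 µM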
Efflux pump inh = inhibitors of Candida efflux pumps in yeast, primary screen, S. cerevisiae, Nile Red, multiplex; 0.44% of 330,000 active; inhibition, % at 10 µM; S. cerevisiae Candida pump triplex;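 active means plate passing quality check with inhibition over a set limit, or well fluorescence over plate mean plus 4 SD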;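 further: Nile Red retained in pooled yeast measured as flow cytometry median fluorescence; 0% = buffer negative control and 100% = Enniatin B positive control; higher means more Nile Red kept so more efflux inhibition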
LRH-1 inv ag = LRH-1 (NR5A2) inverse agonists, primary screen, cell-based, luminescence, HEK293T, StAR-luciferase reporter; Nuclear receptor subfamily 5 group A member 2 (Homo sapiens), O00482; 0.13% of 360,000 active; LRH-1 transfected, 24 h; inhibition, % at 3.6 µM;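 active means inhibition above the mean inhibition of all tested compounds plus 3 SD, cut at about 73% in these data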;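 further: 0% = DMSO wells and 100% = reporter-only cells lacking LRH-1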
NCOA2 inhibitor = inhibition of GAL4-SRC2 driven luciferase reporter, primary screen, SRC2 inhibitor project, cell-based, luminescence | Nuclear receptor coactivator 2 (Homo sapiens), Q15596 | HEK293 GAL4-SRC2 luciferase reporter | inhibition, % at 9 µM | 0.17% of 370,000 active;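 active means inhibition above the mean inhibition of all tested compounds plus 3 SD, set per campaign, cut at about 52% in these data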;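 further: 0% = DMSO treated cells and 100% = cells given Gossypol at 36 µM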
NCOA3 inh = SRC3 coactivator transcriptional activity inhibitors, primary screen, cell-based, luminescence | HEK293 GAL4-SRC3 luciferase reporter | inhibition, % at 3.6 µM | 0.17% of 360,000 active | AID 588352, 2011;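 active means inhibition above a per-campaign cutoff, the mean of all compounds plus 3 SD, cut at about 60% in these data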;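 further: 0% = DMSO-treated cells and 100% = gossypol-treated cells at 36 µM; higher means less SRC3-driven luciferase light from the GAL4 reporter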
Cmpd fluor yeast = counter-screen for efflux pump inhibitors: compound fluorescence; shares compounds with Efflux pump inh; S. cerevisiae AD/pABC3, flow cytometry; fluorescence ratio to DMSO, % at 10 µM; 4% of 1,700 active;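 active means fluorescence ratio to DMSO above its plate's cutoff, the plate mean ratio plus 5 SD, cut at about 210% in these data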;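 further: unstained yeast with no Nile Red so the signal is compound autofluorescence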
Mdr1 pump inh = inhibitors of Candida albicans Mdr1 efflux, confirmation, flow cytometry, singleplex, Cherry Pick1 set; shares compounds with Efflux pump inh; S. cerevisiae AD/CaMDR1, Nile Red efflux; inhibition, % at 10 µM; 1% of 1,700 active; in the data active means inhibition above about 26%;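 further: 0% = DMSO vehicle and 100% = reference inhibitor; higher means more Nile Red retained so more efflux inhibition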
Cdr2 pump inh = inhibitors of Candida albicans Cdr2 efflux pump, confirmation, S. cerevisiae AD/CaCDR2, flow cytometry, cherry pick 1, singleplex. 4% of 1,700 active. Nile Red retention. Nile Red retention ratio vs DMSO, % at 10 µM. shares compounds with Efflux pump inh; in the data active means Nile Red retention ratio vs DMSO above about 190%;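 further: higher ratio means more blocking of Cdr2 efflux of the dye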
Cdr1 pump inh = inhibitors of Candida albicans Cdr1 efflux pump, confirmation, S. cerevisiae AD/CaCDR1, flow cytometry, cherry pick 1, singleplex | 1% of 1,700 active | Nile Red efflux | shares compounds with Efflux pump inh | inhibition, % at 10 µM;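 active means inhibition above the screen-wide mean plus twice its standard deviation, cut at about 32% in these data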
* = called active by the depositor; . = not tested or not shown; + = active, no number.

SMILES | COUP-TFII inh | NCOA1 inh | Efflux pump inh | LRH-1 inv ag | NCOA2 inhibitor | NCOA3 inh | Cmpd fluor yeast | Mdr1 pump inh | Cdr2 pump inh | Cdr1 pump inh
CCn1c(C)nnc1SCC(=O)Nc1ccc(N2CCOCC2)cc1 | -23 | -11 | 0 | 32 | 14 | -9 | . | . | . | .
O=C(CCN1C(=O)/C(=C/c2ccccc2Cl)SC1=S)Nc1ccccn1 | 6 | -6 | 0 | 4 | -1 | 0 | . | . | . | .
COc1ccc(CC(=O)O/N=C(\N)c2ccc(OC)cc2)cc1 | 5 | -38 | 0 | -2 | -13 | -3 | 113 | 0 | 112 | 0
C[C@H]1O[C@@H](O[C@H]2CC[C@@]3(C)C(CC[C@]4(C)C3C=C[C@]35OC[C@@]6(CCC(C)(C)C[C@H]63)[C@@H](O)C[C@]54C)[C@]2(C)CO)[C@H](O)[C@@H](O[C@@H]2O[C@H](CO)[C@@H](O)[C@H](O)[C@H]2O)[C@H]1O (some centres undefined) | -9 | 4 | 0 | 4 | -9 | -9 | . | . | . | .
Cc1nnc(SCc2cc(=O)[nH]c(Nc3nc(C)c4cc(C)c(C)cc4n3)n2)s1 | -15 | -1 | 1.6* | -2 | -5 | 21 | 106 | 0 | 102 | 0
COc1ccc(C(=O)CN2C(=O)NC3(CCCCCC3)C2=O)cc1 | -16 | -31 | 6.2* | -26 | -20 | -28 | 99 | 0 | 104 | 0
O=C(O)CCCN1C(=O)/C(=C\c2ccc(-c3nc4ccccc4s3)o2)SC1=S | -6 | -17 | 1.1* | 16 | 5 | -10 | 106 | 0 | 180 | 0
Cn1c(-c2ccccc2)cnc1SCC(=O)N1CCCc2ccccc21 | 10 | -24 | 15* | -37 | -13 | 4 | 108 | 0 | 116 | 0
COc1ccc(OCC(=O)Nc2ccc3c(c2)nc(CCN2CCN(c4ccccn4)CC2)n3C)cc1 | 26 | 5 | . | 2 | -13 | 10 | . | . | . | .
COc1ccc(C(=O)N2CCN(c3ccccc3)CC2)cc1S(=O)(=O)N1CCCC1 | 15 | 0 | 6.2* | -7 | 3 | -22 | 109 | 0 | 110 | 0
Cc1ccc(S(=O)(=O)Nc2cc(-c3ccccc3)nn2C)cc1 | 5 | -28 | 0.5* | 11 | 0 | 7 | 97 | 0 | 98 | 0
COc1ccc(-c2cc(C(=O)N3CCCC(C(F)(F)F)C3)c3ccccc3n2)cc1OC (centres undefined) | -5 | -6 | 0.4* | -2 | -13 | 1 | 105 | 0 | 110 | 0
O=C(NCCCN1CCOCC1)c1cccc(S(=O)(=O)N2CCOCC2)c1 | -2 | 8 | 106* | 9 | -15 | -1 | 103 | 0 | 104 | 0
COc1ccc(N(CC(=O)Nc2cccc([N+](=O)[O-])c2C)S(C)(=O)=O)cc1OC | 1 | 1 | 8.9* | 13 | -8 | 0 | 98 | 0 | 103 | 0
CC(C)CNS(=O)(=O)c1ccc(CCC(=O)NC2CCCC2)cc1 | 10 | 7 | 0 | 1 | 9 | 10 | . | . | . | .
CC(C)CCNC(=O)C(C)N(Cc1ccc(F)cc1)C(=O)c1ccc(CN2CCOCC2)o1 (centres undefined) | -1 | -10 | 0 | 2 | -17 | 3 | . | . | . | .
O=C(CCC(=O)OCCCC(F)(F)C(F)(F)F)NC1CCCCC1 | . | -10 | 1.4* | 15 | . | 16 | 81 | 0 | 91 | 0
O=C(CSC1=Nc2ccccc2C2=NC(CC(=O)N3CCN(c4ccccc4)CC3)C(=O)N12)NCC1CCCO1 (centres undefined) | 2 | 7 | 0.8* | -11 | 15 | 5 | 99 | 0 | 101 | 0
COc1cc(NC(=O)CCNS(=O)(=O)c2ccc3c(c2)CCC(=O)N3)cc(OC)c1 | 10 | -1 | 13* | 11 | -16 | 26 | 105 | 0 | 105 | 0
CCOC(=O)c1c(NC(=O)c2ccn(CC)n2)sc2c1CCC2 | 9 | 10 | 0.4* | -14 | -5 | 13 | 98 | 0 | 98 | 0
COc1ccc(/C=N/N=C2/NC(=O)C(CC(=O)O)S2)cc1OCc1ccc(Cl)cc1 (centres undefined) | -12 | 3 | 13* | 8 | 19 | 12 | 95 | 0 | 105 | 0
CC(C)CCNC(=O)CCSCCC(=O)NCCC(C)C | 20 | 6 | 8.9* | -9 | 2 | 11 | 103 | 0 | 98 | 0
CCOc1ccc(CN2C(=O)c3ccccc3C2=O)cc1C(=O)NC1CC(C)(C)NC(C)(C)C1 | 7 | -18 | 0 | -12 | 3 | 2 | . | . | . | .
COc1ccc(OC)c(-c2nc(C(N)=O)c3[nH]c(=O)n(-c4ccc(F)cc4)c3n2)c1 | 6 | -8 | 0 | 4 | 1 | -9 | 80 | 0 | 89 | 0
C[C@@H]1CN([C@@H](C)CO)C(=O)c2cc(N(C)C)ccc2O[C@@H](C)CCCCO[C@@H]1CN(C)Cc1ccc2c(c1)OCO2 | -9 | -16 | . | -29 | -9 | -3 | . | . | . | .
SMILES | COUP-TFII inh | NCOA1 inh | Efflux pump inh | LRH-1 inv ag | NCOA2 inhibitor | NCOA3 inh | Cmpd fluor yeast | Mdr1 pump inh | Cdr2 pump inh | Cdr1 pump inh
CCCSc1nnc(N)s1 | 1 | 9 | 18* | -2 | -12 | -18 | 118 | 1 | 155 | 1
Cc1ccc(S(=O)(=O)C=CS(=O)(=O)c2ccc(C)cc2)cc1 | 1 | -28 | . | 3 | -15 | -33 | . | . | . | .
O=c1cc2c(nn1Cc1ccccc1)-c1ccccc1CC2 | -20 | -3 | 0 | 2 | 5 | 10 | . | . | . | .
Cc1cc(C)cc(C(=O)OCC(=O)NC2CCCC2)c1 | 5 | -7 | 0 | -11 | 4 | -8 | . | . | . | .
COc1ccc(CCN=C(N)NS(=O)(=O)c2ccccc2)cc1 | 7 | 4 | 0 | 0 | -3 | 0 | . | . | . | .
O=C1c2ccccc2C(=O)N1CN(C(=O)COc1ccccc1)c1ccc(F)cc1 | 2 | -2 | 8.0* | 9 | 5 | 14 | 91 | 0 | 89 | 0
O=C(/C=C/c1ccncc1)c1ccc2c(c1)OCCO2 | -16 | -2 | 0 | 19 | 19 | 12 | . | . | . | .
